Measured values taken from PubChem BioAssay (NCATS).
Where “and” joins values, the source holds several entries; their conditions need not be identical. Equal entries are not always repeated. Records with an inconclusive call do not appear. Where a structure was tested more than once in an assay, its records may differ in their call. Calls of active or inactive are those of the source. Calls come from the whole dose curve; as a rule, active = well fitted curve in the direction sought with a large enough effect; inconclusive = small, poorly fitted or top-dose-only effect, or another doubt; inactive = no such curve, though single readings can be large; an effect the other way counts as inactive or inconclusive.

What was measured:
MKL-1 = assay: qHTS assay to identify novel small-molecules to repurpose for Merkel cell carcinoma treatment (AID 1296009); conditions: MCC and control cell lines, CellTiter-Glo viability, 72 h; series mostly up to 46 µM; note: nearly all actives have a fitted effect of over 60% in size; note: potency is the fitted concentration of half-maximal effect
How it was run: (§1)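 Viability readout: ATP luminescence (CellTiter-Glo) after 72 hr drug exposure at 37 degree celsius. Dose-response format was 8 points for NPC and 11 points for MIPE; data normalized to in-plate controls.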

MKL-2 = assay: as above; conditions: MCC and control cell lines, CellTiter-Glo viability, 72 h; series mostly up to 46 µM
How it was run: as §1

UISO = assay: as above; conditions: MCC and control cell lines, CellTiter-Glo viability, 72 h; series mostly up to 46 µM
How it was run: as §1

WaGa = assay: as above; conditions: MCC and control cell lines, CellTiter-Glo viability, 72 h; series mostly up to 46 µM
How it was run: as §1

C33A = assay: Primary qHTS to identify gynecologic anti-cancer compounds using libraries of approved drugs and bioactive compounds (AID 1345084); conditions: Gynecologic cancer cell panel viability, ATPlite luminescence, 48 h; series mostly up to 57.5 µM; note: nearly all actives have a fitted effect of over 55% in size
How it was run: (§2)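 In this quantitative HTS, cell killing is estimated from loss of ATP-dependent luciferase light. Cells see five compound concentrations over a 48 h exposure.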

CAOV3 = assay: as above; conditions: Gynecologic cancer cell panel viability, ATPlite luminescence, 48 h; series mostly up to 57.5 µM
How it was run: as §2

CASKI = assay: as above; conditions: Gynecologic cancer cell panel viability, ATPlite luminescence, 48 h; series mostly up to 57.5 µM
How it was run: as §2

Es-2 = assay: as above; conditions: Gynecologic cancer cell panel viability, ATPlite luminescence, 48 h; series mostly up to 57.5 µM
How it was run: as §2

HeLa = assay: as above; conditions: Gynecologic cancer cell panel viability, ATPlite luminescence, 48 h; series mostly up to 57.5 µM
How it was run: as §2

Hek293T = assay: as above; conditions: Gynecologic cancer cell panel viability, ATPlite luminescence, 48 h, control line for the selectivity index; series mostly up to 57.5 µM
How it was run: as §2

JEG-3 = assay: as above; conditions: Gynecologic cancer cell panel viability, ATPlite luminescence, 48 h; series mostly up to 57.5 µM
How it was run: as §2

OV90 = assay: as above; conditions: Gynecologic cancer cell panel viability, ATPlite luminescence, 48 h; series mostly up to 57.5 µM
How it was run: as §2

PA-1 = assay: as above; conditions: Gynecologic cancer cell panel viability, ATPlite luminescence, 48 h; series mostly up to 57.5 µM
How it was run: as §2

SKOV3 = assay: as above; conditions: Gynecologic cancer cell panel viability, ATPlite luminescence, 48 h; series mostly up to 57.5 µM
How it was run: as §2

Tov-21-G = assay: as above; conditions: Gynecologic cancer cell panel viability, ATPlite luminescence, 48 h; series mostly up to 57.5 µM
How it was run: as §2

Tov112D = assay: as above; conditions: Gynecologic cancer cell panel viability, ATPlite luminescence, 48 h; series mostly up to 57.5 µM
How it was run: as §2

[1] = Drug repurposing screens with cells derived from glioblastoma tumor samples (AID 1345199); conditions: GBM patient neurospheres viability, ATP luminescence, 48 h; note: nearly all actives have a fitted effect of over 40% in size
How it was run: (§3)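 Primary testing used CD133+ neurospheres from four GBM patients, seven concentrations, 48 h exposure and ATP-based viability; confirmation added three slower-growing patient lines.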

astro = assay: as above; conditions: viability, ATP luminescence, 48 h; series mostly up to 45.9 µM
How it was run: as §3

NIH3T3 = assay: qHTS assay to identify novel small-molecules to repurpose for Merkel cell carcinoma treatment (AID 1296009); conditions: MCC and control cell lines, CellTiter-Glo viability, 72 h; series mostly up to 44.8 µM; note: nearly all actives have a fitted effect of over 60% in size; note: potency is the fitted concentration of half-maximal effect
How it was run: as §1

[2] = at 20 µM (top of the series), tumour line C
[3] = at 21.2 µM (top of the series), tumour line B
[4] = at 21.2 µM (top of the series), tumour line D
[5] = at 45.9 µM (top of the series), tumour line B
[6] = at 45.9 µM (top of the series), tumour line D
[7] = at 46 µM (top of the series), tumour line A
[8] = at 46.1 µM (top of the series), tumour line C
% is set by controls: 0 for no effect and ±100 for the full control effect.

NCCCCCC(=O)O
inactive: Potency (MKL-1) | Potency (MKL-2) | Potency (UISO) | Potency (WaGa) | Potency (C33A) | Potency (CAOV3) | Potency (CASKI) | Potency (Es-2) | Potency (HeLa) | Potency (Hek293T) | Potency (JEG-3) | Potency (OV90) | Potency (PA-1) | Potency (SKOV3) | Potency (Tov-21-G) | Potency (Tov112D) | activity, negative = cell killing [1, 2] 16.3% | activity, negative = cell killing [1, 3] -4.6% | activity, negative = cell killing [1, 4] -5.09% | activity, negative = cell killing ([1]; at 21.3 µM (top of the series), tumour line A) -27.1% | Potency (astro)

Nc1nc2c(ncn2COC(CO)CO)c(=O)[nH]1
inactive and 7.43 µM (active): Potency (MKL-2)
inactive: Potency (MKL-1) | Potency (WaGa) | Potency (C33A) | Potency (CAOV3) | Potency (CASKI) | Potency (Es-2) | Potency (HeLa) | Potency (Hek293T) | Potency (JEG-3) | Potency (OV90) | Potency (PA-1) | Potency (SKOV3) | Potency (Tov-21-G) | Potency (Tov112D) | activity, negative = cell killing [1, 2] -13.4% | activity, negative = cell killing [1, 3] -13.7% | activity, negative = cell killing [1, 4] -24.4% | Potency (astro)
inactive and 18.7 µM (active): Potency (UISO)

CCc1cccc2c3c([nH]c12)C(CC)(CC(=O)O)OCC3 (centres undefined)
inactive: Potency (MKL-1) | Potency (MKL-2) | Potency (UISO) | Potency (WaGa) | Potency (C33A) | Potency (CASKI) | Potency (Es-2) | Potency (HeLa) | Potency (Hek293T) | Potency (JEG-3) | Potency (OV90) | Potency (PA-1) | Potency (SKOV3) | Potency (Tov-21-G) | Potency (Tov112D) | activity, negative = cell killing [1, 5] -7.67% | activity, negative = cell killing [1, 6] -2.3% | activity, negative = cell killing [1, 7] -23.8% | activity, negative = cell killing [1, 8] -25.9% | Potency (astro)

CC12CC3CC(C)(C1)CC(N)(C3)C2
inactive: Potency (MKL-1) | Potency (MKL-2) | Potency (UISO) | Potency (C33A) | Potency (CASKI) | Potency (Es-2) | Potency (HeLa) | Potency (Hek293T) | Potency (JEG-3) | Potency (OV90) | Potency (PA-1) | Potency (SKOV3) | Potency (Tov-21-G) | Potency (Tov112D) | activity, negative = cell killing [1, 5] 2.01% | activity, negative = cell killing [1, 6] -1.27% | activity, negative = cell killing [1, 7] 0.163% | activity, negative = cell killing [1, 8] 0.449% | Potency (astro)
3.72 µM (active) and inactive: Potency (WaGa)

NS(=O)(=O)c1cc2c(cc1Cl)NCNS2(=O)=O
inactive: Potency (MKL-1) | Potency (MKL-2) | Potency (UISO) | Potency (WaGa) | Potency (C33A) | Potency (CAOV3) | Potency (CASKI) | Potency (Es-2) | Potency (HeLa) | Potency (Hek293T) | Potency (JEG-3) | Potency (OV90) | Potency (PA-1) | Potency (SKOV3) | Potency (Tov-21-G) | Potency (Tov112D) | activity, negative = cell killing [1, 5] -16.5% | activity, negative = cell killing [1, 6] -0.301% | activity, negative = cell killing [1, 7] -4.73% | activity, negative = cell killing [1, 8] -21.1% | Potency (astro)

CN1C2CCC1CC(OC(=O)C(CO)c1ccccc1)C2 (centres undefined)
inactive: Potency (MKL-1) | Potency (MKL-2) | Potency (UISO) | Potency (WaGa)

C[C@H]1c2cccc(O)c2C(O)=C2C(=O)[C@]3(O)C(O)=C(C(N)=O)C(=O)[C@@H](N(C)C)[C@@H]3[C@@H](O)[C@@H]21
inactive: Potency (MKL-1) | Potency (MKL-2) | outcome (NIH3T3) | Potency (WaGa) | Potency (C33A) | Potency (CAOV3) | Potency (Es-2) | Potency (HeLa) | Potency (Hek293T) | Potency (JEG-3) | Potency (OV90) | Potency (PA-1) | Potency (SKOV3) | Potency (Tov-21-G) | Potency (Tov112D) | activity, negative = cell killing [1, 5] -22.1% | activity, negative = cell killing [1, 6] -13% | Potency (astro)

CC(C)C(=O)Nc1ccc([N+](=O)[O-])c(C(F)(F)F)c1
inactive: Potency (MKL-1) | Potency (MKL-2) | outcome (NIH3T3) | Potency (UISO) | Potency (C33A) | Potency (CAOV3) | Potency (CASKI) | Potency (Es-2) | Potency (HeLa) | Potency (Tov-21-G) | Potency (Tov112D)

Cn1c(=O)c2c(ncn2C)n(C)c1=O
inactive: Potency (MKL-1) | Potency (MKL-2) | Potency (UISO) | Potency (WaGa) | Potency (C33A) | Potency (CASKI) | Potency (Es-2) | Potency (HeLa) | Potency (Hek293T) | Potency (JEG-3) | Potency (OV90) | Potency (PA-1) | Potency (SKOV3) | Potency (Tov-21-G) | Potency (Tov112D) | activity, negative = cell killing [1, 5] -15% | activity, negative = cell killing [1, 6] -11.6% | activity, negative = cell killing [1, 7] -31.4% | activity, negative = cell killing [1, 8] -0.268% | Potency (astro)

Cc1cn([C@H]2C=C[C@@H](CO)O2)c(=O)[nH]c1=O
inactive: Potency (MKL-1) | Potency (MKL-2) | Potency (UISO) | Potency (WaGa) | Potency (C33A) | Potency (CASKI) | Potency (Es-2) | Potency (HeLa) | Potency (Hek293T) | Potency (JEG-3) | Potency (OV90) | Potency (PA-1) | Potency (SKOV3) | Potency (Tov-21-G) | Potency (Tov112D) | activity, negative = cell killing [1, 5] -6.16% | activity, negative = cell killing [1, 6] -7.24% | activity, negative = cell killing [1, 7] -20.7% | activity, negative = cell killing [1, 8] -21.2% | Potency (astro)

CS(=O)(=O)CCNCc1ccc(-c2ccc3ncnc(Nc4ccc(OCc5cccc(F)c5)c(Cl)c4)c3c2)o1
inactive and 16.8 µM (active): Potency (WaGa)
inactive: Potency (MKL-1) | Potency (UISO) | Potency (C33A) | Potency (CASKI) | Potency (Es-2) | Potency (HeLa) | Potency (Hek293T) | Potency (JEG-3) | Potency (OV90) | Potency (PA-1) | Potency (SKOV3) | Potency (Tov-21-G) | Potency (Tov112D) | activity, negative = cell killing [1, 5] -6.77% | activity, negative = cell killing [1, 6] -7.21% | activity, negative = cell killing [1, 8] -22.4% | Potency (astro)
active: Potency (MKL-2) 11.9 µM

Cn1cnc2c1c(=O)[nH]c(=O)n2C
inactive: Potency (MKL-1) | Potency (MKL-2) | Potency (UISO) | Potency (WaGa) | Potency (C33A) | Potency (CAOV3) | Potency (CASKI) | Potency (Es-2) | Potency (HeLa) | Potency (Hek293T) | Potency (JEG-3) | Potency (OV90) | Potency (PA-1) | Potency (SKOV3) | Potency (Tov-21-G) | Potency (Tov112D) | activity, negative = cell killing [1, 5] 0.295% | activity, negative = cell killing [1, 6] -15.5% | activity, negative = cell killing [1, 8] 1.28% | Potency (astro)
